{"source": "PubChem BioAssay AID624273", "about": "(Broad Institute, 2012)", "note": "Among all 1,000 compounds or so, about 230 (23%) were called active. About 1% were inconclusive and are not listed. The rule behind the calls is not given here. Some of the results follow. Results with a measured potency or affinity are listed apart.", "data": [{"biological_target": "Long-chain-fatty-acid--AMP ligase FadD28 (Mycobacterium tuberculosis (strain ATCC 25618 / H37Rv)) (UniProt P9WQ59)", "sequence (P9WQ59 whole entry, looked up)": "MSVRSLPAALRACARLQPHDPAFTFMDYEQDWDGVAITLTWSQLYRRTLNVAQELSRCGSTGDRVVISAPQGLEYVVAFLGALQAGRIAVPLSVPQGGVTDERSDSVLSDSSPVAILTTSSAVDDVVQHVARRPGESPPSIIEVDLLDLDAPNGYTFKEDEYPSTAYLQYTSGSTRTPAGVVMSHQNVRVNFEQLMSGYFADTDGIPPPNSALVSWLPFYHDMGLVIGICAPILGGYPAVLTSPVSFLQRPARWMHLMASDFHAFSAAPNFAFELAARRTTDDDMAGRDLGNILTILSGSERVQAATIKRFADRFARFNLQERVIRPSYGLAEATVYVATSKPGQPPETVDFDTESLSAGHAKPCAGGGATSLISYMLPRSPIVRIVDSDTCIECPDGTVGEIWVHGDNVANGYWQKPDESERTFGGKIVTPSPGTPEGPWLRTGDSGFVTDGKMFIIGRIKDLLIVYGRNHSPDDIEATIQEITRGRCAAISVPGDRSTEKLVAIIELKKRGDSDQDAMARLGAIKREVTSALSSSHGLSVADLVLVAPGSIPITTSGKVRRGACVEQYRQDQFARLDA", "experiment": "inhibitors of FadD28 bisubstrate probe binding, dose response, biochemical, fluorescence polarization, cherry-pick (AID 624273)", "settings": "series mostly up to 50 µM", "values": [{"compound": "Cc1ccc(OCc2nc(-c3ccccn3)no2)cc1", "outcome": "inactive"}, {"compound": "COc1ccc(CCNC(=O)c2ccc(NS(=O)(=O)c3ccc4[nH]c(=O)[nH]c4c3)cc2)cc1", "outcome": "inactive"}, {"compound": "COc1ccc(CCNC(=O)c2ccccc2NS(=O)(=O)c2c(F)cccc2F)cc1", "outcome": "inactive"}, {"compound": "CCC(C)(C)NC(=O)CN(C(=O)CCC(=O)Nc1nccs1)c1ccc2c(c1)OCO2", "outcome": "inactive"}, {"compound": "COc1ccc(COc2ccc3c(C)cc(=O)oc3c2)cc1", "outcome": "inactive"}, {"compound": "Cc1ccc(S(=O)(=O)N(C)CC(=O)OCC(=O)NC(=O)Nc2ccc3c(c2)OCCO3)cc1", "outcome": "inactive"}, {"compound": "CCOC(=O)c1ccc(NC(=O)c2nc[nH]c2C(=O)N(CC)CC)cc1", "outcome": "inactive"}, {"compound": "COc1ccc(S(=O)(=O)N2CCC(C(=O)NCCC(=O)NCc3ccncc3)CC2)cc1", "outcome": "inactive"}, {"compound": "O=C(NCc1ccc(F)cc1)C(Cc1ccccc1)NS(=O)(=O)c1cccs1", "note": "(centres undefined)", "outcome": "inactive"}, {"compound": "Cc1ccc(C)c(NC(=O)C(CC(=O)O)Cc2ccccc2)c1", "note": "(centres undefined)", "outcome": "inactive"}, {"compound": "O=C(NC(Cc1ccccc1)C(=O)O)C1CCN(S(=O)(=O)c2ccccc2C(F)(F)F)CC1", "note": "(centres undefined)", "outcome": "inactive"}, {"compound": "COC(=O)[C@H](Cc1ccccc1)NC(=O)NCc1ccc(C)cc1", "outcome": "inactive"}, {"compound": "C[C@H](CO)N1C[C@H](C)[C@H](CN(C)S(=O)(=O)c2cn(C)cn2)Oc2ccc(NC(=O)Nc3ccc(C(F)(F)F)cc3)cc2CC1=O", "outcome": "inactive"}, {"compound": "NC(Cc1ccccc1)c1nn[nH]n1", "note": "(centres undefined)", "outcome": "inactive"}, {"compound": "CN1CCN(NC(=O)c2ccc(S(=O)(=O)N3CCCCCC3)cc2)CC1", "outcome": "inactive"}, {"compound": "O=C(O)c1cc2ccccc2cc1Nc1ccccc1", "outcome": "inactive"}, {"compound": "CC(=O)c1ccc(Oc2cc(-c3ccccc3)nc(-c3ccccc3)n2)cc1", "outcome": "inactive"}, {"compound": "CCN(CC)CCCn1c(=S)[nH]c2cc(Cl)ccc2c1=O", "outcome": "inactive"}, {"compound": "COC1=CC(=O)OC(CCc2ccc3c(c2)OCO3)C1", "note": "(centres undefined)", "outcome": "inactive"}, {"compound": "Cc1ccc(C(=O)n2nc(C#N)c(C#N)c2N)cc1", "outcome": "inactive"}, {"compound": "N#Cc1ccc(OCC(=O)OCC(=O)Nc2ccc(N3CCOCC3)cc2)cc1", "outcome": "inactive"}, {"compound": "CC(=O)N1CCN(c2ccc(NC(=O)c3ccc(C(C)(C)C)cc3)cc2)CC1", "outcome": "inactive"}, {"compound": "O=C(Sc1ccc(Cl)cc1)c1ccccn1", "outcome": "inactive"}, {"compound": "O=[N+]([O-])c1ccc(N2CCCCCC2)c2nonc12", "outcome": "inactive"}, {"compound": "Cn1c(N)c(S(=O)(=O)N2CCN(c3ccccc3Cl)CC2)c(=O)n(C)c1=O", "outcome": "inactive"}, {"compound": "CCc1c(C)sc(NC(=O)C2CC2c2ccccc2)c1C(N)=O", "note": "(centres undefined)", "outcome": "inactive"}, {"compound": "O=C(/C=C/c1ccc([N+](=O)[O-])cc1)/C=C/c1ccco1", "outcome": "inactive"}, {"compound": "Cc1c(C(=O)C(=O)N2c3ccccc3CC2C)c2ccccc2n1C", "note": "(centres undefined)", "outcome": "inactive"}, {"compound": "C=CCn1c(C)csc1=Nc1ccc(C(C)=O)cc1", "outcome": "inactive"}]}]}
